Bioassay records deposited in PubChem BioAssay by several laboratories.
Beta cell apopt = inhibitors of cytokine-induced beta cell apoptosis, primary screen, luminescence; INS-1E cytokine-induced death, ATP luminescence, 48 h; percent of positive-control rescue, neutral wells zero; protection from apoptosis, % (test concentration not listed); 300,000 tested, 0.8% active; AID 435005, 2010;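 active = Every replicate reaches about 75%, or at least half do and their mean reaches it too, limit read from the data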;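 also: higher means more ATP so stronger rescue from cytokine killing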
CSC inhib = cancer stem cell viability inhibitors, primary screen, luminescence; cancer stem cell-like cells viability; inhibition, % at 7.5 µM; 300,000 tested, 1.1% active; in the data active = inhibition above about 75%; tested in HMLE shEcad cells
Mdm2 MdmX PPI = inhibitors of human Mdm2-MdmX association, primary screen, cell-based, luminescence, split luciferase, SaOS-2, uHTS. Protein Mdm4 (Homo sapiens) + E3 ubiquitin-protein ligase Mdm2 (Homo sapiens), …. SaOS-2 split-luciferase Mdm2/MdmX complementation. inhibition, % at 8 µM. 330,000 tested, 3% active. AID 485346, 2010;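 active = inhibition of at least 50% at 8 µM in the primary screen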
697 NFkB inh = inhibitors of PMA/ionomycin-induced NF-kB reporter, 697 cells, primary screen, B-cell NF-kB inhibitor project, cell-based, luminescence, uHTS; 697 B-cell NF-kB luciferase reporter, 16 h; inhibition, % at 4 µM; 330,000 tested, 0.33% active; AID 435022, 2010; in the data active = inhibition above about 35%
Jurkat NFkB inh = inhibitors of induced NF-kB luciferase reporter, primary screen, TCR NF-kB activation inhibitor project, cell-based, luminescence, uHTS; Jurkat, PMA/ionomycin-induced NF-kB luciferase reporter; inhibition, % at 4 µM; 330,000 tested, 0.53% active; AID 435003, 2010; in the data active = inhibition above about 50%
Gli-Sufu antag = Gli-Sufu pathway antagonists, primary screen, luciferase luminescence, Sufu-KO-LIGHT cells, uHTS. Sufu-KO-LIGHT fibroblasts, Gli luciferase reporter luminescence. inhibition, % at 5 µM. 340,000 tested, 0.74% active. AID 588413, 2011;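 active = inhibition above about 55%, limit read from the data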
Jurkat NFkB conf = PMA/ionomycin-induced NF-kB reporter inhibitors, Jurkat retest, confirmation, T-cell NF-kB inhibitor project, cell-based, luminescence, single concentration; shares compounds with Jurkat NFkB inh; Jurkat NF-kB luciferase, 16 h; inhibition, % at 4 µM; 2,700 tested, 27% active; AID 435020, 2010;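 active = inhibition reaching about 45% at 4 µM in either replicate, limit read from the data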
697 NFkB conf = PMA/ionomycin-induced NF-kB reporter inhibitors, 697 retest, confirmation, B-cell NF-kB inhibitor project, cell-based, luminescence, single concentration; shares compounds with 697 NFkB inh; 697 B-cell NF-kB luciferase, 16 h; inhibition, % at 4 µM; 2,000 tested, 35% active; AID 449746, 2010; in the data active = inhibition mostly above about 28%, no sharp cut-off; inactive = mostly below about 22%
Mdm2 MdmX conf = Mdm2-MdmX complex disruptors, retested hits, confirmation, luminescence, single concentration | shares compounds with Mdm2 MdmX PPI | Mdm2-MdmX binding, luminescent assay | inhibition, % at 8 µM | 10,000 tested, 55% active; in the data active = inhibition above about 40%
Full FLuc ctr = full-length luciferase signal inhibition, confirmation, counter-screen for Mdm2/MdmX interaction inhibitor project, cell-based, single concentration, SaOS-2; inhibition, % at 8 µM; shares compounds with Mdm2 MdmX PPI; 6,200 tested, 77% active; SaOS-2 full-length luciferase counterscreen, luminescence;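 active = mean inhibition at 8 µM reaching about 37%, which flags the compound as non-specific, limit read from the data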;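 also: p53-null SaOS-2 cells with luciferase driven by a doxycycline-inducible promoter; compound on cells about two nights before reading with doxycycline added after day one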
Each line names hits and unclear results; the compound was inactive in the other large screens (follow-up assays come after a bar, where shown). An excerpt weighted towards active compounds, which were near 4.5% of everything screened.

CN(C)c1ccc(N/C=C/C(=O)c2ccccc2)cc1	none | Jurkat NFkB conf inactive
O=C(c1nc[nH]c1C(=O)N1CCN(c2ccccc2)CC1)N1CCN(c2ccccc2)CC1	none
COc1cccc(N2CCc3c(C)nc4ccc(Cl)cc4c32)c1	none (no result: Mdm2 MdmX PPI, 697 NFkB inh, Jurkat NFkB inh)
CCCC1=Nc2cc(C(=O)NCCCOCC)ccc2Sc2ccccc21	Mdm2 MdmX PPI 60, Jurkat NFkB inh 57 | Jurkat NFkB conf 51 | Mdm2 MdmX conf 72 | Full FLuc ctr 124
COc1ccc(OC)c(-c2nnc3n2N=C(c2ccc(OC)c(OC)c2)CS3)c1	Mdm2 MdmX PPI 66.4, Jurkat NFkB inh 57.7 (no result: CSC inhib) | Jurkat NFkB conf inactive | Mdm2 MdmX conf 60.0 | Full FLuc ctr 79.0
COc1ccc(-n2nc(C(=O)NCC(=O)Nc3cc(OC)c(OC)c(OC)c3)c3ccccc3c2=O)cc1OC	Mdm2 MdmX PPI 69.7, Jurkat NFkB inh 56.8 | Jurkat NFkB conf inactive | Mdm2 MdmX conf 66.5 | Full FLuc ctr 68.1
COc1ccc(NC(=O)C(=O)NCC2CCCN2S(=O)(=O)c2ccc(C)cc2)cc1 (centres undefined)	Mdm2 MdmX PPI 66.3, Jurkat NFkB inh 76.1, Gli-Sufu antag 69.2 (no result: Beta cell apopt) | Jurkat NFkB conf 64.2 | Mdm2 MdmX conf 78.5 | Full FLuc ctr 104.3
Cc1cccc(N2CCN(C(=O)c3cc(S(=O)(=O)N4CCCC4)cn3C)CC2)c1C	Mdm2 MdmX PPI 55.3, Jurkat NFkB inh 61.1 | Jurkat NFkB conf inactive | Mdm2 MdmX conf 58.5 | Full FLuc ctr 49.0
O=C(Nc1nc2ccc(C(=O)N3CCCCC3)cc2s1)C1CCCCC1	Mdm2 MdmX PPI 51.0, Jurkat NFkB inh 60.2 | Jurkat NFkB conf inactive | Mdm2 MdmX conf 57.4 | Full FLuc ctr 79.2
Cc1nc(SCC(=O)Nc2nc3ccccc3s2)c(C#N)c(C)c1C	Mdm2 MdmX PPI 100, Jurkat NFkB inh 90, Gli-Sufu antag 90 | Jurkat NFkB conf 89 | Mdm2 MdmX conf 100 | Full FLuc ctr 53
CCCC(=O)Nc1nc2ccc(NC(=O)c3ccccc3F)cc2s1	Mdm2 MdmX PPI 54.9, Jurkat NFkB inh 59.7 | Jurkat NFkB conf inactive | Mdm2 MdmX conf 55.5 | Full FLuc ctr 73.7
Cc1ccnc(NC(=O)Nc2cccc(F)c2)c1	none | Jurkat NFkB conf inactive | 697 NFkB conf inactive
Cc1ccc(N/C(N)=N/c2nc(C)cc(C)n2)cc1	none
FC(F)(F)c1nnc2c(Sc3ccc(Cl)cc3)nc3ccccc3n12	Mdm2 MdmX PPI 85.1, Jurkat NFkB inh 74.2 | Jurkat NFkB conf inactive | Mdm2 MdmX conf 94.8 | Full FLuc ctr inactive
COc1ccc(C(=O)N=c2sc3c(C)ccc(OC)c3n2C)cc1	none (no result: CSC inhib) | 697 NFkB conf inactive
CCCCCCCCn1ccc(=N)cc1	Beta cell apopt 130.2, Mdm2 MdmX PPI 54.6, 697 NFkB inh 78.3, Jurkat NFkB inh 80.0 | Jurkat NFkB conf 73.2 | 697 NFkB conf 63.8 | Mdm2 MdmX conf 61.1 | Full FLuc ctr 47.7
CCCCCc1ccc(OCCCC[n+]2cccc(C)c2)c(CCCCC)c1	Beta cell apopt 111.0, CSC inhib 109.4, Mdm2 MdmX PPI 83.3, 697 NFkB inh 42.3, Jurkat NFkB inh 62.9, Gli-Sufu antag 85.2 | Jurkat NFkB conf 57.8 | 697 NFkB conf 48.5 | Mdm2 MdmX conf 90.0 | Full FLuc ctr 59.8
O=C(NCCSc1ccccc1)c1ccc(Br)cc1	none (no result: CSC inhib) | Jurkat NFkB conf inactive
CCCCCCCCCCOC(=O)Cn1c(COc2ccccc2OC)[n+](C)c2ccccc21	Beta cell apopt 107.2, CSC inhib 93.2, Mdm2 MdmX PPI 99.8, 697 NFkB inh 38.7, Jurkat NFkB inh 56.8, Gli-Sufu antag 84.8 | Jurkat NFkB conf 60.2 | 697 NFkB conf 52.8 | Mdm2 MdmX conf 89.4 | Full FLuc ctr inactive
Cc1csc2sc(-c3ccnc(SCC(=O)NCc4ccccc4)n3)c(C)c12	Mdm2 MdmX PPI 56.0, Jurkat NFkB inh 69.4 (no result: Beta cell apopt) | Jurkat NFkB conf inactive | Mdm2 MdmX conf 58.8 | Full FLuc ctr 85.7
COc1ccc(-n2nnnc2-c2cccc(OC)c2)cc1	Mdm2 MdmX PPI 56 | Jurkat NFkB conf inactive | Mdm2 MdmX conf 54 | Full FLuc ctr 66
CC(C)(C)c1ccc(C(=O)NCCc2ccccc2)cc1	none (no result: Gli-Sufu antag) | Jurkat NFkB conf inactive
COc1cc([N+](=O)[O-])cc(/C=N/NC(=O)c2ccc(NC(=O)c3ccc(C)cc3)cc2)c1O	Mdm2 MdmX PPI 87.6, 697 NFkB inh 81.2, Jurkat NFkB inh 86.2 (no result: Beta cell apopt, CSC inhib) | Jurkat NFkB conf 54.7 | 697 NFkB conf 77.2 | Mdm2 MdmX conf 93.5 | Full FLuc ctr inactive
CCCc1cc(=O)[nH]c2nnc(SCC(=O)Nc3cc(C)on3)n12	none
Cc1cc(N/C=C/C(=O)c2ccccc2)ccc1Br	none | Jurkat NFkB conf inactive
CCC(=O)NC(=S)Nc1ccc(-c2nc3ccccc3s2)cc1	none | Jurkat NFkB conf inactive
O=C1COc2ccc(C(=O)COC(=O)c3ccc([N+](=O)[O-])cc3Cl)cc2N1	none (no result: Beta cell apopt, CSC inhib)
CCS(=O)(=O)NCc1ccc2[nH]c3c(c2c1)CCCC3	none (no result: Gli-Sufu antag)
C/C(=N/NC(=O)c1ccc(C(C)(C)C)cc1)c1ccccn1	Beta cell apopt 111.1, Mdm2 MdmX PPI 93.2, Jurkat NFkB inh 99.5, Gli-Sufu antag 64.8 | Jurkat NFkB conf inactive | Mdm2 MdmX conf 43.5 | Full FLuc ctr 55.3
O=C(Nc1nc(-c2ccccn2)cs1)c1ccc(Cl)s1	Beta cell apopt 92.5, CSC inhib 80.0, Mdm2 MdmX PPI 69.7, Jurkat NFkB inh 65.0, Gli-Sufu antag 75.8 | Jurkat NFkB conf inactive | Mdm2 MdmX conf 79.5 | Full FLuc ctr inactive
NC1=NC[C@H](c2ccccc2)N1CCc1cc(C(F)(F)F)cc(C(F)(F)F)c1	Mdm2 MdmX PPI 80.1, Jurkat NFkB inh 71.0 | Jurkat NFkB conf inactive | Mdm2 MdmX conf 68.0 | Full FLuc ctr 57.3
